Assay outcomes: PubChem, National Center for Advancing Translational Sciences (NCATS)
This is a sample that favours compounds with a hit; in the whole collection about 4.6% have one here.
Tau fibril FP: tau fibrillization inhibition (FP); K18 P301L tau heparin fibrillization, Alexa594 FP, 6 h; P10636; AID 1468; Potency, µM (top dose mostly 57.7 µM), inactives show at the highest dose activity, negative = inhibition, usual class: inhibitors; 280,000 tested, 0.39% active; further: potency means the concentration at half of the fitted maximal effect; nearly all actives have a fitted effect of over 55% in size
Target sequence (P10636 561-689 P618L limits assumed): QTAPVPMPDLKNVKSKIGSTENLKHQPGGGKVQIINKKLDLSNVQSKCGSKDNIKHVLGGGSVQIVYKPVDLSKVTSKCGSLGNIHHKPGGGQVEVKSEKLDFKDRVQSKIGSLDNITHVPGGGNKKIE
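Recombinant K18 P301L […], labeled with Alexa 594 at 0.24 uM over 15 uM unlabeled; heparin inducer 20 uM final; 37 C, 6 hr; FP endpoint.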
TRb-SRC2 inh: inhibitors of human thyroid hormone receptor beta-SRC2 interaction; TRbeta-SRC2 peptide binding, fluorescence polarization; receptor liganded with 1 µM T3; Potency, µM (doses to about 106 µM), for inactives: top-dose activity change, negative = inhibition, usual class: inhibitors; 280,000 tested, 0.065% active; AID 1469;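 further: potency means the concentration at half of the fitted maximal effect; plate controls were bound peptide for no effect and peptide without receptor for full effect; nearly all actives have a fitted effect of over 50% in size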
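Fluorescence polarization of 20 nM Texas Red SRC2 peptide with 0.6 uM human TRb ligand-binding domain, in Tris buffer with 1uM T3 and 5% DMSO. Incubated 5 hr ambient; normalized to unbound and bound controls.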
Tau fluor counter: counter-screen for tau fibril formation inhibitors | 280,000 tested, 0.93% active | tau K18 P301L Alexa594 fluorescence, heparin fibrillization | Potency, µM (top dose mostly 57.7 µM), for inactives: top-dose activity change, negative = decrease; further: potency means the concentration at half of the fitted maximal effect; nearly all actives have a fitted effect of over 55% in size
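Human tau K18 P301L (15 uM unlabeled, 0.24 uM Alexa 594-labeled) in 100 mM sodium acetate pH 7 with 20 uM heparin, 6 hr at 37 C. ThT 30 uM added, 1 hr ambient; Alexa 594 FP and total fluorescence read at 555/632 nm.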
PNC inhibitor: blocks assembly of the perinucleolar compartment; PC3M PTB-GFP, PNC prevalence imaging, 16 h; active compounds read low; activity change (PNC), negative = inhibition, % at 10 µM; 140,000 tested, 3.1% active;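 active means readout at or below -70, meaning at least 70% loss of cells showing the perinucleolar compartment, a nuclear body marking cancer cells; inconclusive means readout between -30 and a set limit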;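 further: plate controls were DMSO wells for no effect and camptothecin positive control wells for full effect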
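Read-out is percentage of cells bearing a perinucleolar compartment, from automated 20x imaging of fixed, Hoechst-stained PC3M PTB-GFP cells. Cells were seeded 4 h, then exposed 16 h to compound (23 nl of library stock) in duplicate plates.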
TexasRed fluor: counter-screen for TRb-SRC2 inhibitors: fluorescence interference; 280,000 tested, 0.29% active; TRb/SRC2 Texas Red total fluorescence interference; Potency, µM (titrated, usually from 106 µM), for the others: top-dose fluorescence change, negative = quenching; AID 1479; active means well fitted curve in either direction with a large enough effect; inconclusive means small, poorly fitted or top-dose-only effect; further: potency means the concentration at half of the fitted maximal effect
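Human TRb ligand-binding domain at 0.6 uM with 20 nM Texas Red SRC2 peptide in Tris buffer containing 1 uM T3 and 5% DMSO, incubated with compound 5 h at ambient temperature. Total fluorescence (555/632 nm) calculated as parallel + 2 × perpendicular.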
Tau fibril ThT: tau fibrillization inhibition (ThT binding). P10636. recombinant tau K18 P301L, heparin-induced fibrillization, ThT fluorescence. Potency, µM (doses to about 57.4 µM), without a hit: at the highest dose activity, negative = inhibition, actives largely listed as inhibitors. 270,000 tested, 2.1% active. AID 1460; further: potency means the concentration at half of the fitted maximal effect; nearly all actives have a fitted effect of over 55% in size
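Fibril formation assay: tau K18 P301L at 15 uM with trace Alexa 594 label, heparin inducer 20 uM, pH 7 sodium acetate buffer, 37 C for 6 hr; endpoint ThT signal.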
Active calls of the source: *; [ ] = remark or other dose. Unless noted, the call rests on the fitted dose curve; in most records, active means well fitted curve in the direction sought with a large enough effect; inconclusive means small, poorly fitted or top-dose-only effect, or another doubt; inactive means no such curve, though single readings can be large; an effect the other way counts as inactive or inconclusive. Unless noted, on the % scale 0 is the no-effect control and ±100 the full control effect.

Screening Nc1ccc(-c2nc3cc(N)ccc3s2)cc1 returned Tau fibril FP -1.1%, TRb-SRC2 inh -3.2%, Tau fluor counter inconclusive, TexasRed fluor -5.3% and Tau fibril ThT 14.1µM*.
Screening Cc1ccc(C(C)C)c(OCc2ccc(C(=O)N/N=C/c3ccc(C(=O)O)cc3)cc2)c1 returned Tau fibril FP -0.2%, TRb-SRC2 inh -0.8%, Tau fluor counter -18.8%, TexasRed fluor -3.1% and Tau fibril ThT -10.5%.
For CCOC(=O)c1c(NC(=O)COc2ccc(C(C)(C)C)cc2)sc2c1CCCC2 the results were Tau fibril FP -14.5%, TRb-SRC2 inh -1.0%, Tau fluor counter -14.6%, TexasRed fluor -5.4% and Tau fibril ThT inconclusive.
Screening O=C(CSCc1cccc(Br)c1)N=Nc1c(O)[nH]c2ccccc12 returned Tau fibril FP inconclusive, TRb-SRC2 inh 2.4%, Tau fluor counter inconclusive, PNC inhibitor -5.6, TexasRed fluor -7.5% and Tau fibril ThT inconclusive.
Screening Cc1ccc2nc3sc(C(=O)Nc4ccc(N5CCOCC5)cc4)c(N)c3cc2c1 returned Tau fibril FP 10.2%, TRb-SRC2 inh -0.4%, Tau fluor counter inconclusive, PNC inhibitor 4.2, TexasRed fluor -5.9% and Tau fibril ThT 2µM*.
`OC(COCc1cccs1)CN1CCN(c2ccccc2Cl)CC1` (stereo not drawn) gave Tau fibril FP 12.5%, TRb-SRC2 inh -10.1%, Tau fluor counter 1.9%, PNC inhibitor -14.8, TexasRed fluor 0.0% and Tau fibril ThT -1.3%.
COc1cccc(N2CCN(C(=O)C3CCN(S(=O)(=O)c4ccc5c(c4)oc(=O)n5C)CC3)CC2)c1 was read as Tau fibril FP 0.5%, TRb-SRC2 inh -3.2%, Tau fluor counter -18.7%, TexasRed fluor -0.3% and Tau fibril ThT -6.7%.
For O=C(COC(=O)C1=Cc2ccccc2OC1)NC1CCCC1 the results were Tau fibril FP -1.1%, TRb-SRC2 inh 2.7%, Tau fluor counter -14.1%, PNC inhibitor -83.5*, TexasRed fluor -2.0% and Tau fibril ThT -23.6%.
Screening c1nnc(NC2=NCCC2)s1 returned Tau fibril FP -9.2%, TRb-SRC2 inh -24.0%, Tau fluor counter -11.3%, PNC inhibitor -111.1*, TexasRed fluor 0.6% and Tau fibril ThT -5.1%.
`COc1cc2cc(C#N)c(SCC(=O)N3CCOCC3)nc2cc1OC` gave Tau fibril FP -8.8%, TRb-SRC2 inh -0.7%, Tau fluor counter -9.1%, PNC inhibitor -100.0*, TexasRed fluor -8.8% and Tau fibril ThT -8.5%.
c1ccc(CN=C2NN=C(c3ccccc3)CS2)cc1 was read as Tau fibril FP -5.6%, TRb-SRC2 inh 1.1%, Tau fluor counter -16.7%, TexasRed fluor -5.9% and Tau fibril ThT inconclusive.
`O=C1Nc2cc3c(cc2C1=O)sc1ccccc13` gave Tau fibril FP 5.9%, TRb-SRC2 inh -1.4%, Tau fluor counter inconclusive, TexasRed fluor -9.8% and Tau fibril ThT 1.12µM*.
`CCOC(=O)CC1=NN(c2ccccc2)C(=O)C1` gave Tau fibril FP 1.0%, TRb-SRC2 inh -5.0%, Tau fluor counter -11.5%, TexasRed fluor -1.6% and Tau fibril ThT -12.2%.
`CCCC1CCC(C(=O)Nn2cnc3ccccc3c2=O)CC1` (stereo not drawn) gave Tau fibril FP -5.1%, TRb-SRC2 inh -17.6%, Tau fluor counter -3.8%, PNC inhibitor 16.7, TexasRed fluor 0.7% and Tau fibril ThT inconclusive.
